Assay outcomes: PubChem, National Center for Advancing Translational Sciences (NCATS)
An excerpt weighted towards active compounds, which were near 9.2% of everything screened.
FLuc modulator: firefly luciferase modulation, counter-screen for miR-21 project; hit rate 6.9% among 360,000; purified FLuc, Km substrates, luminescence inhibition; Potency, µM (highest dose often 57.5 µM), for the others: at the highest dose activity change, negative = inhibition, most hits filed as inhibitors; P08659;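 note: plate controls were vehicle for no effect and reference inhibitor for full effect; nearly all actives have a fitted effect of over 55% in size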
Target sequence (P08659 whole entry, looked up): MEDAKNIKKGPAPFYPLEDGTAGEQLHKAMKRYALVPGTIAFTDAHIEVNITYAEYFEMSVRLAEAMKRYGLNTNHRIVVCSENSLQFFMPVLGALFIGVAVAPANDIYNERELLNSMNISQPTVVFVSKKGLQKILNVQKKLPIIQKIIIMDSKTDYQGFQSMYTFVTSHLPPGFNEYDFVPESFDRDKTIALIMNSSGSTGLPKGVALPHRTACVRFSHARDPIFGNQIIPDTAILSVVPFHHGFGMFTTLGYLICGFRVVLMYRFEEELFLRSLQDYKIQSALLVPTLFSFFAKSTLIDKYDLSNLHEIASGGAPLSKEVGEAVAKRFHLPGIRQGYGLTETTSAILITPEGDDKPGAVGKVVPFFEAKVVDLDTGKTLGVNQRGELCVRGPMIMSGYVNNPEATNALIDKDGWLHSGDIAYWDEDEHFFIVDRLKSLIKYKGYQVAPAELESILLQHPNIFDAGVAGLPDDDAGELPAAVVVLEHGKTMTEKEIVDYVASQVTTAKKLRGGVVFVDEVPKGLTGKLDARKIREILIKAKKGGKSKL
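Purified P. pyralis luciferase, 10 nM final, with Km-level 10 uM D-luciferin and 10 uM ATP in 50 mM Tris acetate pH 7.5, 10 mM Mg acetate, 0.01% Tween-20, 0.05% BSA; 6-point qHTS titration about 60 µM downward; luminescence read.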
NPC1 promoter act: activators of NPC1 promoter. Huh7 NPC1 promoter luciferase reporter, 24 h. Potency, µM (titrated, usually from 9.22 µM), for the others: at the top dose activation, most hits filed as activators. hit rate 2.4% among 320,000; note: % of control where 0% means no effect; nearly all actives have a fitted effect of over 60% in size
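Stably transfected Huh7 (NPC1 promoter→luciferase), 1500 cells/well in Opti-MEM + 10% FBS, 2 h settle, then compound 24 h at 37 °C. Luminescence after 10 min with Amplite reagent.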
ELG1 genotoxic: inducers of genotoxicity in HEK293T ELG1-luciferase cells; HEK293T ELG1-luciferase reporter, luminescence, 16 h; Potency, µM (titrated, usually from 46 µM), for the others: at the top dose activity change, positive = activation, hits mostly activators; hit rate 1.3% among 330,000; AID 504466; note: % of control where 0% means no effect; nearly all actives have a fitted effect of over 60% in size
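HEK293T cells expressing luciferase-tagged ELG1 were exposed to compound or DMSO vehicle for 16 hr at 37 °C and 5% CO2. Luciferase activity was then measured with ONE-Glo after 30 min at room temperature.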
SMN2 splice up: SMN2 splice variant enhancement. hit rate 2.8% among 210,000. Potency, µM (highest dose often 46.1 µM), for the others: top-dose activity change, positive = activation, hits mostly activators. AID 1458. HEK293 SMN2-luciferase splicing reporter, luminescence, 30-36 h; note: % of control where 0% means no effect; nearly all actives have a fitted effect of over 55% in size
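HEK293 cells carry an SMN2 minigene-luciferase reporter in which exon 7 inclusion puts luciferase in frame. Cells were seeded at 2000 cells/well, attached for 10-12 hours, then exposed to compounds for 30-36 hours at 37C before ONE-Glo luminescence.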
ELG1 DNA repair: blocks ELG1-dependent DNA repair in HEK293T cells; HEK293T ELG1-luciferase reporter, luminescence, 16 h; DNA damage induced by 5-fluorouridine; hit rate 2.3% among 330,000; Potency, µM (titrated, usually from 46.1 µM), for the others: at the top dose activity change, negative = inhibition, hits mostly inhibitors; AID 504467; note: % is set by controls: 0 for no effect and ±100 for the full control effect; nearly all actives have a fitted effect of over 55% in size
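Quantitative HTS, concentration-response format. 2,000 cells/well co-treated with 5-fluorouridine and compound, 16 hr in 5% CO2 at 37 °C; ONE-Glo luminescence read after 30 min.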
Rab9 prom act: Rab9 promoter activation; Huh7 Rab9 promoter-luciferase reporter, luminescence, 24 h; Potency, µM (top dose mostly 9.22 µM), without a hit: at the highest dose activation, negative = inhibition, usual class: activators; hit rate 2.8% among 320,000; AID 485297; note: % of control where 0% means no effect; nearly all actives have a fitted effect of over 60% in size
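Steps: seed 1500 Huh7 Rab9-luc cells per well, rest 2 h at 37 °C; add compound in DMSO; incubate 24 h; add luciferase reagent, 10 min ambient; read luminescence.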
* hit, by the source's call; ? = inconclusive; nt = no result shown; [ ] = another dose, or the depositor's remark. Calls come from the whole dose curve; as a rule, active = well fitted curve in the direction sought with a large enough effect; inconclusive = small, poorly fitted or top-dose-only effect, or another doubt; inactive = no such curve, though single readings can be large; an effect the other way counts as inactive or inconclusive. Potency is the fitted concentration of half-maximal effect.

SMILES	FLuc modulator	NPC1 promoter act	ELG1 genotoxic	SMN2 splice up	ELG1 DNA repair	Rab9 prom act
COc1ccc(-c2cc(C(=O)O)c3ccccc3n2)c(OC)c1	?	-2.7%	16.3%	20.4%	9.3%	-0.7%
O=C(/C=C/c1cccc(Cl)c1)c1ccc([N+](=O)[O-])o1	-20.1%	-36.1%	-46.2%	nt	7.3µM*	-36.8%
O=C(Nc1ccc(OC(F)(F)F)cc1)N1CCN(c2ccnc3cc(Cl)ccc23)CC1	2.5%	-1.2%	-14.5%	nt	18.3µM*	-9.5%
CCC(C)n1c(SCc2ccc(C(C)(C)C)cc2)nc2ccsc2c1=O (stereo not given)	-4.6%	nt	nt	nt	nt	nt
COc1cccc(OCc2cc(C(=O)N3CCN(c4ccccc4OC)CC3)no2)c1	15.1µM*	?	16.8%	nt	?	?
Cc1ccccc1NC(=O)CC(=O)c1ccccc1	?	28.2%	10.6%	nt	?	?
Cc1cccc(NC(=O)C2CCCN(S(=O)(=O)c3ccc4c(c3)CCCC(=O)N4)C2)c1 (stereo not given)	7.2%	nt	nt	nt	nt	nt
CC1CCCCN1C(=O)c1cc(-c2ccc3c(c2)OCO3)on1 (stereo not given)	3.79µM*	0.631µM*	11.6µM*	nt	?	0.891µM*
COc1ccc(/C=N/NC(=O)c2ccc3c(c2)OCO3)c(C(=O)O)c1OC	-8.5%	-1.6%	2.6%	nt	6.8%	0.3%
Cc1cc(Cn2nc(-c3ccccc3)cc2C(=O)NCc2cccc(Br)c2)on1	4.0%	-2.0%	-4.5%	nt	?	-2.8%
Cc1ccccc1Cn1nnc2c(=O)[nH]c(C3CCN(C(=O)c4ccccc4Cl)CC3)nc21	-2.4%	nt	nt	-1.5%	nt	nt
C=CCn1c(=NC(=O)c2sc3ccccc3c2Cl)sc2cc(S(N)(=O)=O)ccc21	-0.8%	-2.5%	15.9%	-19.4%	8.5%	-6.4%
CCOc1ccc2nc(NC(=O)CS(=O)(=O)c3ccccc3)sc2c1	12µM*	-1.3%	20.8%	6.3%	-29.6%	1.0%
Cc1cccc(C)c1OCc1cc(C(=O)N2CCCC2c2nonc2C)no1 (stereo not given)	-2.8%	3.5%	-3.2%	nt	?	7.0%
CCOC(=O)c1sc(=NC(=O)c2ccc(C)cc2)n(C)c1C	?	19.0%	?	22.4µM*	?	?
C/C(=C\c1ccc(Br)cc1)C(=O)c1c(C)cc(C)[nH]c1=O	0.9%	-2.3%	-9.9%	nt	14.6µM*	-1.2%
CC(=O)c1ccc(Nc2nc(C)cc(C)n2)cc1	26.9µM*	?	?	nt	?	?
COc1cc(OC)c(C(=O)O/N=C(\N)c2ccccc2)cc1OC	-15.6%	-0.5%	7.6%	nt	11.4%	-1.7%[1.84 µM]
CCOc1cc(C2C(C#N)=C(N)Oc3n[nH]c(C)c32)ccc1OCCN1CCOCC1 (stereo not given)	4.5%[2.3 µM]	3.98µM*	5.6%	41.7%	27.5%	22.0%
CCOC(=O)Cn1c(C2CC(=O)N(c3ccc(C)cc3)C2)nc2ccccc21 (stereo not given)	3.0%	nt	nt	nt	nt	nt
Cc1cnc(C(=O)Nc2ccc(N3CCCCC3)cc2)cn1	7.57µM*	3.55µM*	?	11.2µM*	?	3.16µM*
COc1ccc(-c2nn(-c3ccccc3)cc2/C=N/NC(=O)c2ccc3c(c2)OCO3)cc1	?	0.9%	-7.8%	25.3%	?	3.2%
O=C(CN1C(=O)c2ccccc2S1(=O)=O)N1CCN(c2ccccc2F)CC1	?	3.0%	0.0%	-5.4%	?	9.3%
CCOc1c(Cl)cc(Cl)cc1CNCCSc1nnnn1C	-9.3%	nt	nt	-12.0%	nt	nt
